Source: publication PMC7862700, “An all-to-all approach to the identification of sequence-specific readers for epigenetic DNA modifications on cytosine”

Tests used:
Assay in all cases: DAPPL (digital affinity profiling via proximity ligation, sequencing); 10 mM Tris-HCl pH 7.5, 50 mM NaCl, 1 mM DTT, 4% glycerol, room temperature, 30 min; GST-TFs on glutathione beads, 16-mer random dsDNA library, 0.1% formaldehyde crosslink after washing; high values mean tight binding
Conditions in all cases: protein: recombinant; tags: N-terminal GST; dsDNA, one strand shown
[1] = molecular target: T1, FLI1 (Homo sapiens, UniProt Q01543 1-452)
T1 sequence: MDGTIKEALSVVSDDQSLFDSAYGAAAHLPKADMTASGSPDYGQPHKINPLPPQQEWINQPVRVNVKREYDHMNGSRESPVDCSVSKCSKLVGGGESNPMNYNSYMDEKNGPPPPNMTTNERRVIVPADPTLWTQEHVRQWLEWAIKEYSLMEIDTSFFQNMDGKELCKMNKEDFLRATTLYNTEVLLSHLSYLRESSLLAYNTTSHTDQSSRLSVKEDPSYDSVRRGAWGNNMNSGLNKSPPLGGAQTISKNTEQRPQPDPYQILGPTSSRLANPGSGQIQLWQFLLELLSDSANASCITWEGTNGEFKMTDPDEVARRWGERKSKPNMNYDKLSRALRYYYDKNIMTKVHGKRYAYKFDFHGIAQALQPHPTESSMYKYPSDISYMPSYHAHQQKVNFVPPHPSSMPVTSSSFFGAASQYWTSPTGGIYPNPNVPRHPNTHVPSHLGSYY
Procedure, shortened: (§1)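 Human transcription factors were made in yeast as GST fusions, captured on glutathione beads and barcoded with DNA. With a tag-only sample included, the pool was incubated with 200 nmole of a random double-stranded 16-mer DNA library in Tris/NaCl/DTT/glycerol buffer at room temperature for 30 min, then crosslinked with 0.1% formaldehyde after washing, ligated by proximity, amplified and sequenced. For binding signal, each hexamer's read frequency for a factor is divided by its frequency for the tag-only sample.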

[2] = molecular target: T2, ELK1 (Homo sapiens, UniProt P19419 1-428)
T2 sequence: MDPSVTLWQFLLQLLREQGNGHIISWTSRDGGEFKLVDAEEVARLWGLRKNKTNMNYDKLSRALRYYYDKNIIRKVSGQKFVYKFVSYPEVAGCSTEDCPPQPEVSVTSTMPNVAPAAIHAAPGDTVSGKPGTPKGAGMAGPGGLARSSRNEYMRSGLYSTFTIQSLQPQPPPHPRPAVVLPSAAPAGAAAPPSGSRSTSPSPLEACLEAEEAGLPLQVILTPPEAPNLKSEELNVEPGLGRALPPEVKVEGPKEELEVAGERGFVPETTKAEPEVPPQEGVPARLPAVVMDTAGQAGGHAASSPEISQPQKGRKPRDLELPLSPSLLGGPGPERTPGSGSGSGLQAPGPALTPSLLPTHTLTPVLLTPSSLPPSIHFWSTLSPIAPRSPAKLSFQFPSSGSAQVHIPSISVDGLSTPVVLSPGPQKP
Procedure, shortened: as §1

[3] = molecular target: T3, GABPA (Homo sapiens, UniProt Q06546 1-454)
T3 sequence: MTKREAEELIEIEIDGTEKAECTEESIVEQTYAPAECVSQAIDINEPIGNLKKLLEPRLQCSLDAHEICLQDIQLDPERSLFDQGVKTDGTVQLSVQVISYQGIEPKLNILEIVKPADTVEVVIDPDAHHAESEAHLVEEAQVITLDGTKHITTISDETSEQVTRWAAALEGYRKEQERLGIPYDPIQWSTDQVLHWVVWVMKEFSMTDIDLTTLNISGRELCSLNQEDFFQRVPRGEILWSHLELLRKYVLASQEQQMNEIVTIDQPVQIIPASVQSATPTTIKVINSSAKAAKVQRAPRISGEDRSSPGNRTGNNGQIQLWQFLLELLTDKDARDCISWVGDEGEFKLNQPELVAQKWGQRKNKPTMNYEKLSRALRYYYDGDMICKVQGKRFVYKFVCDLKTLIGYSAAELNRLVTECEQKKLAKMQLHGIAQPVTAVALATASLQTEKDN
Procedure, shortened: as §1

[4] = molecular target: T4, ERG (Homo sapiens, UniProt P11308 1-479)
T4 sequence: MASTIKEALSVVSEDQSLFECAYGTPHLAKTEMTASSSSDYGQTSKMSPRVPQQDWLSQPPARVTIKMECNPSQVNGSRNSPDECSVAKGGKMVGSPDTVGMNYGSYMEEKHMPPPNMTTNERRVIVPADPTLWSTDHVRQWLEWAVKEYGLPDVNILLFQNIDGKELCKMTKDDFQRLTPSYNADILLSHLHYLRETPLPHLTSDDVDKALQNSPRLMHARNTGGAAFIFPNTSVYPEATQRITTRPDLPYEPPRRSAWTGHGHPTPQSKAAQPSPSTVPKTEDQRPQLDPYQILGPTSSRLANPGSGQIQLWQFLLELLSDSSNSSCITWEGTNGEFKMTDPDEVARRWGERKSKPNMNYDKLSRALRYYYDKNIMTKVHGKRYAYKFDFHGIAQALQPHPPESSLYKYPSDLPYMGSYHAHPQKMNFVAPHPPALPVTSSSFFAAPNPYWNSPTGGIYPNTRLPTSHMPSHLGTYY
Procedure, shortened: as §1

[5] = molecular target: ELF1 (Homo sapiens, UniProt P32519 1-619)
Procedure, shortened: as §1

[6] = molecular target: T5, EHF (Homo sapiens, UniProt Q9NZC4 1-300)
T5 sequence: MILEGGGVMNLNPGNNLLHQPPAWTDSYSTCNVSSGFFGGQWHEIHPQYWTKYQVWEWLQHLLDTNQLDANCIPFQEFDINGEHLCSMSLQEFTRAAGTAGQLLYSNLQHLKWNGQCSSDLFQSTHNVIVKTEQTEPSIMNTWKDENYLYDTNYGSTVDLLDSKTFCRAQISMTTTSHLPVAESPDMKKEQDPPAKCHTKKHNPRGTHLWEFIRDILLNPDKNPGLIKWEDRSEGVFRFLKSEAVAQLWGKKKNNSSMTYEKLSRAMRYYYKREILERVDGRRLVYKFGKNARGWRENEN
Procedure, shortened: as §1

[7] = molecular target: SPI1 (Homo sapiens, UniProt P17947 1-270)
Procedure, shortened: as §1

[8] = molecular target: SPIB (Homo sapiens, UniProt Q01892 1-262)
Procedure, shortened: as §1

[9] = molecular target: T6, ELK3 (Homo sapiens, UniProt P41970 1-407)
T6 sequence: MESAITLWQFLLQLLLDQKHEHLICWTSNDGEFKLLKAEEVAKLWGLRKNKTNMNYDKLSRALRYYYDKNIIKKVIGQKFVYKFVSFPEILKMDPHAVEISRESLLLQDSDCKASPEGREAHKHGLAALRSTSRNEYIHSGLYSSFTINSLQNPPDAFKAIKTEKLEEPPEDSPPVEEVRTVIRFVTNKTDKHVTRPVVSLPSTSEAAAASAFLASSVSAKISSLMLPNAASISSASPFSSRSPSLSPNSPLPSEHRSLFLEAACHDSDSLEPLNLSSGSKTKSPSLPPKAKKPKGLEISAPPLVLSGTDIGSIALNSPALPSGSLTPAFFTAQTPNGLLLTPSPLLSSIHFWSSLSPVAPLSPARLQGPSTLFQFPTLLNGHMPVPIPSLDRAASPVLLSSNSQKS
Procedure, shortened: as §1

[10] = molecular target: T7, FEV (Homo sapiens, UniProt Q99581 1-238)
T7 sequence: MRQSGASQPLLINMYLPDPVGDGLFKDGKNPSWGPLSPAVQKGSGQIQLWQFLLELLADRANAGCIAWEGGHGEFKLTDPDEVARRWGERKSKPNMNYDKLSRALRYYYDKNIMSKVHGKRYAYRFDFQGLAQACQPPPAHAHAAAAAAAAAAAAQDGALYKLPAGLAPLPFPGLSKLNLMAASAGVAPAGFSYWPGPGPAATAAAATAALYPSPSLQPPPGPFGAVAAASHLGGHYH
Procedure, shortened: as §1

[11] = molecular target: ETV5 (Homo sapiens, UniProt P41161 1-510)
Procedure, shortened: as §1

[12] = molecular target: T8, SPIC (Homo sapiens, UniProt Q8N5J4 1-248)
T8 sequence: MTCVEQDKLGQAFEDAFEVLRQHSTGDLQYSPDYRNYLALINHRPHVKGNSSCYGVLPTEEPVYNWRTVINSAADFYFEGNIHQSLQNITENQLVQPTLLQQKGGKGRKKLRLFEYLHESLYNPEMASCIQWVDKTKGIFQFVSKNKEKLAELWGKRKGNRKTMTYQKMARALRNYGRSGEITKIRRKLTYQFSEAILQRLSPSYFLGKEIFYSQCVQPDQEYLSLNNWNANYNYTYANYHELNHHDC
Procedure, shortened: as §1

[13] = molecular target: ELF4 (Homo sapiens, UniProt Q99607 1-663)
Procedure, shortened: as §1

[14] = molecular target: T9, ELK4 (Homo sapiens, UniProt P28324-2 1-405)
T9 sequence: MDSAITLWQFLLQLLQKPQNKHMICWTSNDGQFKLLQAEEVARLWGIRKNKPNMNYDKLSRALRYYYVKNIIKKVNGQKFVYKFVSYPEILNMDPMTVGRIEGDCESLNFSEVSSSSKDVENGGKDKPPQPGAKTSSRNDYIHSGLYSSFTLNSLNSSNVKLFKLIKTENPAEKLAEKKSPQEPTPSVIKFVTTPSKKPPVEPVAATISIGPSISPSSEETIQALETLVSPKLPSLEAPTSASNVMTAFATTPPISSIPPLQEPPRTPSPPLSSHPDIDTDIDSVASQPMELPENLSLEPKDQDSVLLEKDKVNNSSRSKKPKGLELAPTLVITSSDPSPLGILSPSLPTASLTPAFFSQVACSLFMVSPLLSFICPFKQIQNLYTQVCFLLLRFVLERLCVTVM
Procedure, shortened: as §1

[15] = molecular target: T10, ETV2 (Homo sapiens, UniProt O00321 1-342)
T10 sequence: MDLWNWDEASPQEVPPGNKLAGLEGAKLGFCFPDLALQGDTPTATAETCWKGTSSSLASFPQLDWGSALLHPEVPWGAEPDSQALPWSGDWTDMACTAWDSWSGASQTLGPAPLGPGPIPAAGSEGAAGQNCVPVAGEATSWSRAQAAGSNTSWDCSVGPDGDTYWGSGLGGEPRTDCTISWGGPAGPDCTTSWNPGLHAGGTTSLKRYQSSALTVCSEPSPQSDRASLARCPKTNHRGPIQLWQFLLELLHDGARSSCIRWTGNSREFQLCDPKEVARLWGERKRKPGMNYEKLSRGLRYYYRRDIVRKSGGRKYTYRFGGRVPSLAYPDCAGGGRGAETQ
Procedure, shortened: as §1

[16] = molecular target: T11, ELF3 (Homo sapiens, UniProt P78545 1-371)
T11 sequence: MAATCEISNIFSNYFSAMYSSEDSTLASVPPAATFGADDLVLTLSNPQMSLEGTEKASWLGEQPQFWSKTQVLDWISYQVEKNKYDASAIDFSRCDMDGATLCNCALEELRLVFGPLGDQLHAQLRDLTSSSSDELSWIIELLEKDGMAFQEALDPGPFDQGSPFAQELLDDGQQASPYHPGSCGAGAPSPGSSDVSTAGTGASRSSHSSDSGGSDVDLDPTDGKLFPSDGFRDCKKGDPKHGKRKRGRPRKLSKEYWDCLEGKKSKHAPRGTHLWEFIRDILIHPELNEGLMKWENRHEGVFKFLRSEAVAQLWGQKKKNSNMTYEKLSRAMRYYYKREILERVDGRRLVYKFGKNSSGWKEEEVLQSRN
Procedure, shortened: as §1

[17] = molecular target: CRX (Homo sapiens, UniProt O43186 1-299)
Procedure, shortened: as §1

[18] = molecular target: ETV1 (Homo sapiens, UniProt P50549 1-477)
Procedure, shortened: as §1

Sequence of ELF4 (Q99607 whole entry): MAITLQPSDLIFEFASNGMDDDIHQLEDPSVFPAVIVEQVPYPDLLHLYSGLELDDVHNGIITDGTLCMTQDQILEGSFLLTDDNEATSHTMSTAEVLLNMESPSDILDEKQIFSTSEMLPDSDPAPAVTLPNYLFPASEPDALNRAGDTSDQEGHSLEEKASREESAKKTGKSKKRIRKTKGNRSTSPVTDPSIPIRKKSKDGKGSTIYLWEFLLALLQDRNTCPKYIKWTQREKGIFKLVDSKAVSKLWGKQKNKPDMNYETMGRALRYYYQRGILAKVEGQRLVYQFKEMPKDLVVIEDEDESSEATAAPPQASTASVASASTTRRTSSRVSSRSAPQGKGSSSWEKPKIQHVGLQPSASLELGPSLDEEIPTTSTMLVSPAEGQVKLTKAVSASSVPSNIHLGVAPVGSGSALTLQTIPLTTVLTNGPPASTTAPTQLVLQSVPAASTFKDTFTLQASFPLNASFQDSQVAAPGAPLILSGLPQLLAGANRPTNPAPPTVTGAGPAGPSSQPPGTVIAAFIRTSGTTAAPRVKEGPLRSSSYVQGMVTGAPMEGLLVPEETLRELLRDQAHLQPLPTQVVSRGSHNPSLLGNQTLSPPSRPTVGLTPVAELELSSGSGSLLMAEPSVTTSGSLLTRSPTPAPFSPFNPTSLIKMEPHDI
Sequence of SPIB (Q01892 whole entry): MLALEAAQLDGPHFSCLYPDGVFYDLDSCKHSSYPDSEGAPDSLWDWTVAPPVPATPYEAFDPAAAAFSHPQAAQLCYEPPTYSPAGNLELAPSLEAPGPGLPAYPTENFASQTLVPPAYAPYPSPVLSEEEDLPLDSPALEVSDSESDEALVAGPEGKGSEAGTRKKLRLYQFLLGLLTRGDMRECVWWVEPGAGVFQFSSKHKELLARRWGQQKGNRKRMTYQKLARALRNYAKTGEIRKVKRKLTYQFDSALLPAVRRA
Sequence of CRX (O43186 whole entry): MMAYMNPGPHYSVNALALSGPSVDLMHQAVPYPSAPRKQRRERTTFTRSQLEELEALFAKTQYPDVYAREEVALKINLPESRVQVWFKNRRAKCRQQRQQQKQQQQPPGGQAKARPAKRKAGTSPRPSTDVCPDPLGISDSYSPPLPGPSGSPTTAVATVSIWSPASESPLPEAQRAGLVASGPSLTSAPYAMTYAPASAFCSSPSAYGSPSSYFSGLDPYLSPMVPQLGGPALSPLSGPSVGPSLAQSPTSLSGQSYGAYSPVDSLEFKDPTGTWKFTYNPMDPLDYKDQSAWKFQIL
Sequence of ETV1 (P50549 whole entry): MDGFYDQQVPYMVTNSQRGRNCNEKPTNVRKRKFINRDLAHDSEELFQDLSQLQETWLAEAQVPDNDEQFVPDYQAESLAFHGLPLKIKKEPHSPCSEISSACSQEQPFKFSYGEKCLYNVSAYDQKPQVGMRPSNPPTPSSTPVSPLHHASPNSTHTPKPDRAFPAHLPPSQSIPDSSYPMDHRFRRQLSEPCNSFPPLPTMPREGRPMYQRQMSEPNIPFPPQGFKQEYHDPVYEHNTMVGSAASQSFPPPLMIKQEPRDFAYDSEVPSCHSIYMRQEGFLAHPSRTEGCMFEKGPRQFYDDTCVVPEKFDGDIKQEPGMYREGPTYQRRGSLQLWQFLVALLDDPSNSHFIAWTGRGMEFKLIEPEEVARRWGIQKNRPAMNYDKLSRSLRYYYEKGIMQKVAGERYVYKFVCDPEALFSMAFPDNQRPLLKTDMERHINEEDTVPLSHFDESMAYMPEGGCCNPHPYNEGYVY
Sequence of ELF1 (P32519 whole entry): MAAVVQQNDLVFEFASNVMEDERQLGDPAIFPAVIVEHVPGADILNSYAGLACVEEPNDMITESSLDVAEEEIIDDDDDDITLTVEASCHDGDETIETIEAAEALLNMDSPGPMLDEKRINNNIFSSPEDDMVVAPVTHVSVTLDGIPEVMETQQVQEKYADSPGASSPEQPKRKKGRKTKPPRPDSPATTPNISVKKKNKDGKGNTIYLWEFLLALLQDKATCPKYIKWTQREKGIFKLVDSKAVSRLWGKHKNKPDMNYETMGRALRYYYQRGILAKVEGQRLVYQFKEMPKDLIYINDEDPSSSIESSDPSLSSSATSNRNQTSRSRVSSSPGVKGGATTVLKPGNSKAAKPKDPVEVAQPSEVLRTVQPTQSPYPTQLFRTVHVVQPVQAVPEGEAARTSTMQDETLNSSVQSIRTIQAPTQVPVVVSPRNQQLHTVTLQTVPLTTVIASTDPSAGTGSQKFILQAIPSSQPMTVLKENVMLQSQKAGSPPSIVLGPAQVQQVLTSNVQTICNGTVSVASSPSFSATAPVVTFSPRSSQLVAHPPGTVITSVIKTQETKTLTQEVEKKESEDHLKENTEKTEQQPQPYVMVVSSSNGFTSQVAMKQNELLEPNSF
Sequence of ETV5 (P41161 whole entry): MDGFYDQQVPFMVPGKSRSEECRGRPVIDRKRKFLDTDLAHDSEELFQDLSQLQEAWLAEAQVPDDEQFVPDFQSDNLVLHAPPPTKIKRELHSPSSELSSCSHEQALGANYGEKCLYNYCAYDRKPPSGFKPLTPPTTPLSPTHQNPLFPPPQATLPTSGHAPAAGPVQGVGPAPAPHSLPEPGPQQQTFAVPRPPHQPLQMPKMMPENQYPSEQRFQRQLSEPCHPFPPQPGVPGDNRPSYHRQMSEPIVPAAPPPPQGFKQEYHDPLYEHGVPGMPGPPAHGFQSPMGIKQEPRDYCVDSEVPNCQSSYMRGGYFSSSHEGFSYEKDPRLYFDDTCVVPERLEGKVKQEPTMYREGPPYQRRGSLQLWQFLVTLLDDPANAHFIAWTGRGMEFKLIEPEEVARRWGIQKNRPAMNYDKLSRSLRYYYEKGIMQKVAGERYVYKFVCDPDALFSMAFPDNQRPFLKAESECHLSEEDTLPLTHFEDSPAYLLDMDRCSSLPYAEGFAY

## CCTGTA
[1]
  binding signal: 1.31 fold enrichment (6-mer frequency, TF over GST control)
[2]
  binding signal: 1.16 fold enrichment (6-mer frequency, TF over GST control)
[3]
  binding signal: 1.12 fold enrichment (6-mer frequency, TF over GST control)
[4]
  binding signal: 1.28 fold enrichment (6-mer frequency, TF over GST control)
[5]
  binding signal: 1.14 fold enrichment (6-mer frequency, TF over GST control)
[6]
  binding signal: 1.14 fold enrichment (6-mer frequency, TF over GST control)
[7]
  binding signal: 1.28 fold enrichment (6-mer frequency, TF over GST control)
[8]
  binding signal: 1.19 fold enrichment (6-mer frequency, TF over GST control)
[9]
  binding signal: 1.28 fold enrichment (6-mer frequency, TF over GST control)
[10]
  binding signal: 1.2 fold enrichment (6-mer frequency, TF over GST control)
[11]
  binding signal: 1.26 fold enrichment (6-mer frequency, TF over GST control)
[12]
  binding signal: 1.23 fold enrichment (6-mer frequency, TF over GST control)
[13]
  binding signal: 1.25 fold enrichment (6-mer frequency, TF over GST control)
[14]
  binding signal: 1.16 fold enrichment (6-mer frequency, TF over GST control)
[15]
  binding signal: 1.21 fold enrichment (6-mer frequency, TF over GST control)
[16]
  binding signal: 1.09 fold enrichment (6-mer frequency, TF over GST control)
[17]
  binding signal: 1.04 fold enrichment (6-mer frequency, TF over GST control)
[18]
  binding signal: 1.3 fold enrichment (6-mer frequency, TF over GST control)

## TCACAT
[1]
  binding signal: 1.23 fold enrichment (6-mer frequency, TF over GST control)
[2]
  binding signal: 1.25 fold enrichment (6-mer frequency, TF over GST control)
[3]
  binding signal: 1.23 fold enrichment (6-mer frequency, TF over GST control)
[4]
  binding signal: 1.29 fold enrichment (6-mer frequency, TF over GST control)
[5]
  binding signal: 1.32 fold enrichment (6-mer frequency, TF over GST control)
[6]
  binding signal: 1.27 fold enrichment (6-mer frequency, TF over GST control)
[7]
  binding signal: 1.32 fold enrichment (6-mer frequency, TF over GST control)
[8]
  binding signal: 1.19 fold enrichment (6-mer frequency, TF over GST control)
[9]
  binding signal: 1.24 fold enrichment (6-mer frequency, TF over GST control)
[10]
  binding signal: 1.28 fold enrichment (6-mer frequency, TF over GST control)
[11]
  binding signal: 1.28 fold enrichment (6-mer frequency, TF over GST control)
[12]
  binding signal: 1.11 fold enrichment (6-mer frequency, TF over GST control)
[13]
  binding signal: 1.15 fold enrichment (6-mer frequency, TF over GST control)
[14]
  binding signal: 1.17 fold enrichment (6-mer frequency, TF over GST control)
[15]
  binding signal: 1.32 fold enrichment (6-mer frequency, TF over GST control)
[16]
  binding signal: 1.21 fold enrichment (6-mer frequency, TF over GST control)
[17]
  binding signal: 1.09 fold enrichment (6-mer frequency, TF over GST control)
[18]
  binding signal: 1.21 fold enrichment (6-mer frequency, TF over GST control)
